# High-throughput results from PubChem.
# Rows were chosen to be rich in hits. Some 19% of all compounds tested hit in one or more screens of this group.
# TDP1 cell CPT = DT40-hTDP1 cell growth loss with CPT. actives 12% (n = 420,000). AID 686979. Potency, µM (series often up to 46.2 µM), for the others: top-dose activity change, negative = growth inhibition, actives largely listed as inhibitors. chicken DT40 Tdp1-/-;hTDP1 cells + 20 nM CPT, ATP luminescence, 48 h; note: potency is the fitted concentration of half-maximal effect; nearly all actives have a fitted effect of over 55% in size
#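 Chicken DT40 Tdp1-/- cells stably complemented with human TDP1 were seeded at 400 cells/well in medium containing 20 nM camptothecin, exposed to pin-transferred compounds, and grown at 37 °C for at least 48 hr. Viability was read as ATP luminescence.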
# HT1080 IDH1KD tx = kills HT-1080 cells with IDH1 knockdown; HT-1080 IDH1 knockdown viability, ATP luminescence, 48 h; Potency, µM (titrated, usually from 46.1 µM), without a hit: at the highest dose activity, negative = toxicity, usual class: cytotoxic; actives 2% (n = 360,000); AID 686971;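 note: potency is the fitted concentration of half-maximal effect; 0% = DMSO wells and -100% = cell-free medium wells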
#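 Using the IDH1-knockdown HT-1080 line run in the same batch and compound series as the NT line, viability after 48 h at 37 °C was determined by CellTiter-Glo luminescence and expressed as % activity.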
# HT1080NT lethal = kills 2HG-producing HT-1080-NT fibrosarcoma cells. actives 1.6% (n = 360,000). AID 686970. HT-1080-NT fibrosarcoma viability, CellTiter-Glo ATP luminescence, 48 h. Potency, µM (series often up to 46.1 µM), for the others: top-dose activity, negative = less viability, usual class: cytotoxic;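 note: NT is the 2HG producing partner of a matched IDH1 knockdown line; potency is the fitted concentration of half-maximal effect; 0% = DMSO-treated cells and -100% = media-only wells without cells; nearly all actives have a fitted effect of over 55% in size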
#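 Compounds were tested in concentration-response format on HT-1080-NT cells for 48 hours at 37 degrees C. Cell viability came from CellTiter-Glo luminescence; curves were classified by r2, response magnitude and activity.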
# IL1B secr inh = inflammasome signaling inhibition, IL-1 beta readout; actives 4.7% (n = 360,000); activity change, % at 57.5 µM; THP-1 LPS/ATP IL-1B secretion, AlphaLISA, 16 h; hits give low values; in the data active = activity change below about -50%; inconclusive = mostly about -30% to -49%
#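 THP-1 cells pretreated 1 hr with compounds (up to 57.5 uM final), then stimulated with LPS (250 ng/mL final) plus ATP (1.25 mM final); secreted IL-1B measured by AlphaLISA after 16 hr, decreased signal indicating inhibition.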
# DT40 TDP1 no CPT = qHTS for Inhibitors of human tyrosyl-DNA phosphodiesterase 1 (TDP1): qHTS in cells in absence of CPT; Potency, µM (highest dose often 46.2 µM), for the others: top-dose activity change, negative = growth inhibition, usual class: inhibitors; DT40 Tdp1-/- hTDP1 cells, no CPT, ATP luminescence, 48 h; actives 15% (n = 420,000); AID 686978, 2013; note: potency is the fitted concentration of half-maximal effect; nearly all actives have a fitted effect of over 55% in size
#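 Chicken DT40 Tdp1-/- cells stably complemented with human TDP1 were seeded at 400 cells/well with DMSO in place of 20 nM camptothecin. After compound pinning, cells grew at least 48 hr at 37 °C; viability read by CellTiter-Glo luminescence.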
# * marks the source's active call; other numbers are inactive results; ? = inconclusive; . = no result given. Unless noted, calls come from the whole dose curve; as a rule, active = well fitted curve in the direction sought with a large enough effect; inconclusive = small, poorly fitted or top-dose-only effect, or another doubt; inactive = no such curve, though single readings can be large; an effect the other way counts as inactive or inconclusive. Unless noted, % is set by controls: 0 for no effect and ±100 for the full control effect.
SMILES,TDP1 cell CPT,HT1080 IDH1KD tx,HT1080NT lethal,IL1B secr inh,DT40 TDP1 no CPT
CCN(c1ccccc1)S(=O)(=O)c1ccc(Cl)c(C(=O)Nc2ccncc2)c1,?,-16.0%,-2.3%,3.8,11.6µM*
CCC(Sc1ncnc2c1c(-c1ccccc1)cn2-c1ccc(OC)cc1)C(=O)OC (stereo unspecified),?,-0.2%,1.2%,22.7,?
CN(C)c1ccc(CNC(=O)CN(C)S(=O)(=O)c2ccc3c(c2)c(=O)n(C)c(=O)n3C)cc1,6.8%,9.8%,-1.6%,-17.5,3.0%
COc1ccc(C2C(C(=O)c3ccccc3)=C(C)Nc3nc4ccccc4n32)cc1OC (stereo unspecified),?,0.9%,-4.2%,0.0,14.6µM*
COc1ccccc1-c1nc2c(c(SCC(=O)Nc3ccc(C)c(C)c3)n1)Cc1c(CO)cnc(C)c1O2,16.4µM*,.,.,.,9.2µM*
COCc1c(C#N)c(NCc2cc(OC)c(OC)c(OC)c2)nc(C)c1[N+](=O)[O-],18.4µM*,-22.5%,-13.2%,-24.9,20.6µM*
CCN(CCS(=O)(=O)c1ccc(Cl)cc1)C(=O)Nc1ccccc1,1.8%,0.8%,1.1%,5.2,-9.2%
O=C(CCNC(=O)c1ccccc1Cl)NNC(=O)c1ccccc1O,?,-13.3%,-5.7%,23.0,?
Cn1c(=O)c(-c2cc(=O)[nH][nH]2)c(O)c2ccccc21,-7.3%,1.3%,-19.1%,15.9,-20.3%
CCOC(=O)c1noc2ncnc(Nc3cccc(C(F)(F)F)c3)c12,-24.2%,.,.,.,-24.1%
CCOC(=O)C1=C(C)NC2=C(C(=O)CCC2)C1c1cn(Cc2ccc(Cl)cc2Cl)nc1-c1ccccc1 (stereo unspecified),16.4µM*,?,?,?,20.6µM*
Cc1ccc2c(c1)nnn2C1CCN(CC(=O)N2CCN(c3ccc(F)cc3)CC2)CC1,16.4µM*,-4.7%,-5.9%,-5.3,25.9µM*
CSc1ccccc1NC(=O)CN(C)Cc1cc(=O)n2ccsc2n1,11.3%,-2.8%,6.2%,36.9,-3.1%
Cn1c(SCC(=O)N2CCOCC2)nc2sc3c(c2c1=O)CCCC3,9.2µM*,-4.6%,1.3%,-4.2,23.1µM*
O=C1NC2(c3ccccc3)NC(=O)NC2(c2ccccc2)N1 (stereo unspecified),5.4%,18.7%,9.3%,-1.5,2.1%
Cc1cccc(C(O)c2ncc(-c3ccccc3)[nH]2)c1C (stereo unspecified),18.4µM*,-1.2%,0.9%,-9.2,-22.7%
c1ccc(CN2CCN(C3CCCSc4ccccc43)CC2)cc1 (stereo unspecified),?,-4.2%,-17.3%,-28.3,23.1µM*
CC1(C)CC(NC(=O)c2ccc(F)cc2)CC(C)(C)N1,1.4%,-11.0%,2.7%,-1.1,6.2%
Cc1ccccc1-c1n[nH]c(=S)n1/N=C/C=C/c1ccco1,?,6.6%,7.8%,13.7,18.4µM*
OC(CNCc1ccco1)Cn1c2ccc(Br)cc2c2cc(Br)ccc21 (stereo unspecified),14.6µM*,?,?,-59.0*,18.4µM*
CCOC(=O)c1ccccc1NC(=O)Cc1ccc(OC)c(S(=O)(=O)N2CCOCC2)c1,?,-17.7%,-2.4%,-28.6,?
COCc1cccc(-c2csc(C(C)(O)c3ccccc3)n2)c1 (stereo unspecified),?,-22.2%,10.4%,0.0,?
O=S(=O)(N/N=C/c1ccc2c(c1)OCO2)c1ccc(Br)cc1,-1.9%,7.7%,-5.5%,0.7,-1.7%
COc1ccc(-n2c(-c3ccc(Br)cc3)c[n+]3c2CCc2ccccc2-3)cc1,1.64µM*,16.4µM*,?,-59.3*,0.92µM*
CCN(CC)c1ccc(/C=N/NC(=O)c2ccco2)c(O)c1,5.17µM*,?,?,343.6,2.59µM*
SMILES,TDP1 cell CPT,HT1080 IDH1KD tx,HT1080NT lethal,IL1B secr inh,DT40 TDP1 no CPT
CCN(CC)S(=O)(=O)c1ccc(N2CCCC2)c(NS(=O)(=O)c2ccc(OC)cc2)c1,?,-0.3%,-2.2%,10.5,16.4µM*
CCCn1c(=O)c(C(=O)NCc2ccccc2)c(O)c2ccccc21,?,0.1%,-1.0%,74.0,?
COc1ccc(OC)c(NC(=O)CN2C(=O)c3ccccc3S2(=O)=O)c1,-13.8%,2.9%,3.3%,4.1,-1.9%
CCOc1cc(C2Nc3ccccc3NC3=C2C(=O)CC(C)(C)C3)ccc1OC(C)=O (stereo unspecified),-25.8%,12.4%,6.4%,2.7,-0.1%
COc1ccc(Cc2c(C)nn(-c3nc(C)c(C(=O)Nc4cccc(C(C)=O)c4)s3)c2C)cc1,9.2µM*,.,.,.,11.6µM*
COc1cccc(Cn2nnc(C(=O)Nc3cc(C)ccc3OC)c2N)c1,25.9µM*,?,-15.8%,-4.0,-25.8%
COc1ccc(C(=S)N2CCN(c3cccc(Cl)c3)CC2)c(OC)c1,2.59µM*,?,?,50.0,4.11µM*
CC(C)C[C@H]1CN=C(Nc2ccccc2)N1CCC1CCCC1,?,-0.8%,3.2%,-24.2,23.1µM*
Cc1ccccc1Nc1c(-c2ccccn2)nc2c(C)cccn12,?,-6.4%,-19.1%,-12.2,?
O=[N+]([O-])c1ccc(N2CCOCC2)nc1,-21.1%,0.9%,0.8%,0.3,-1.2%
CCN(c1ccccc1)S(=O)(=O)c1cccc(C(=O)NCC(c2cccs2)N2CCOCC2)c1 (stereo unspecified),20.6µM*,-0.3%,5.8%,?,?
CC(O)[C@H]1CNCCN1CC1(c2ccccc2)CC1 (stereo partly specified),6.7%,15.4%,9.1%,3.1,0.5%
[O-][n+]1c2ccc3nonc3c2nn1-c1ccccc1Cl,1.3%,7.3%,-6.2%,0.0,-28.2%
C/C(CC(=O)Nc1ccc(C)c(Cl)c1)=N\NC(=O)Cc1cccs1,-25.5%,-20.8%,-8.0%,-6.1,-10.0%
CCN(C(=O)c1ccccc1F)c1nc(-c2ccc(OC)cc2)cs1,20.6µM*,-8.6%,?,0.0,20.6µM*
COc1ccc(OCC(=O)Nc2c3c(nn2-c2ccc(OC)cc2)CS(=O)(=O)C3)cc1,-14.5%,-0.2%,-3.5%,10.0,-1.3%
Cc1ccc(-n2nc3c(=O)n(CC(=O)NC(C)CCc4ccccc4)nc(C)c3c2C)cc1 (stereo unspecified),?,-14.8%,-4.5%,19.1,23.1µM*
O=[N+]([O-])c1ccc(N2N=C(c3ccco3)CC2c2ccccc2)cc1 (stereo unspecified),?,1.7%,5.1%,-55.1*,?
Cc1cc(C)c(S(=O)(=O)Nc2ccc3oc(C)c(C(=O)OC(C)C)c3c2)cc1C,?,.,.,.,13µM*
Cc1cc(N/N=C/c2ccccc2Cl)nc(NCc2ccccc2)n1,4.61µM*,?,?,-68.0*,4.11µM*
